Bioassay records as filed in PubChem.
Sampled rows, rich in hits. Any-hit rate of the full collection: about 9.2%.
ELG1 DNA repair: ELG1-dependent DNA repair inhibition | Potency, µM (doses to about 46.1 µM), without a hit: at the top dose activity change, negative = inhibition, usual class: inhibitors | AID 504467 | actives 2.3% (n = 330,000) | HEK293T ELG1-luciferase reporter, luminescence, 16 h; DNA damage induced by 5-fluorouridine; further: on the % scale 0 is the no-effect control and ±100 the full control effect; nearly all actives have a fitted effect of over 55% in size
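5-Fluorouridine DNA damage + compound/DMSO, 2,000 cells/well, 16 h, 37 °C/5% CO2. ONE-Glo, 30 min RT, luminescence. Readout = decrease in reporter signal.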
Rab9 prom act: Rab9 promoter activation | Huh7 Rab9 promoter-luciferase reporter, luminescence, 24 h | actives 2.8% (n = 320,000) | AID 485297 | Potency, µM (top dose mostly 9.22 µM), for the others: top-dose activation, negative = inhibition, usual class: activators; further: % of control where 0% means no effect; nearly all actives have a fitted effect of over 60% in size
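Cell-based reporter: Huh7 stable for Rab9 promoter-driven luciferase, plated in reduced-serum medium with 10% FBS at 1500 cells/well, compound-treated 24 h at 37 °C, luminescence read after 10 min reagent.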
FLuc counter: firefly luciferase modulation, counter-screen for miR-21 project; Potency, µM (titrated, usually from 57.5 µM), for inactives: top-dose activity change, negative = inhibition, actives largely listed as inhibitors; actives 6.9% (n = 360,000); AID 588342; purified FLuc, Km substrates, luminescence inhibition;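 further: plate controls were vehicle for no effect and reference inhibitor for full effect; nearly all actives have a fitted effect of over 55% in size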
Target sequence (P08659 whole entry, looked up): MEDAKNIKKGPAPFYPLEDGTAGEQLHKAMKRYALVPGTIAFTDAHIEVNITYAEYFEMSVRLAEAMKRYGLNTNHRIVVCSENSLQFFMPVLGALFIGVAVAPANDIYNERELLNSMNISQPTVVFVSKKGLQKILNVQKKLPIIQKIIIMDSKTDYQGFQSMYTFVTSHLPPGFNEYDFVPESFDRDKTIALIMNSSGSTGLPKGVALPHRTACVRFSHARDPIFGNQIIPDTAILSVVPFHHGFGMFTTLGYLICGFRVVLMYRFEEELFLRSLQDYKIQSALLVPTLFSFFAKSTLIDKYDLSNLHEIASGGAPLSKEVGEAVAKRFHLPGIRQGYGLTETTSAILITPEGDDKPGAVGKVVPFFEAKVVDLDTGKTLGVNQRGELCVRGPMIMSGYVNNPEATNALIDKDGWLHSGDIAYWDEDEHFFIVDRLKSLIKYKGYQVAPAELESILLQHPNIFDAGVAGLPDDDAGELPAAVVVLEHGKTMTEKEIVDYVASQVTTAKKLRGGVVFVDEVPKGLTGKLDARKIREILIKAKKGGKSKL
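Purified P. pyralis luciferase (10nM final) with 10uM D-luciferin and 10uM ATP (Km levels) in 50mM Tris acetate pH 7.5, 10mM Mg acetate, 0.01% Tween-20, 0.05% BSA; qHTS 6-point titration, ~60 µM downward; luminescence read.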
NPC1 promoter act: activates the NPC1 promoter | Potency, µM (titrated, usually from 9.22 µM), inactives show top-dose activation, actives largely listed as activators | AID 485313 | actives 2.4% (n = 320,000) | Huh7 NPC1 promoter luciferase reporter, 24 h; further: % of control where 0% means no effect; nearly all actives have a fitted effect of over 60% in size
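Luminescence from an NPC1 promoter-driven luciferase reporter in stably transfected Huh7 cells was measured after 24 h compound treatment at 37 °C, followed by 10 min ambient incubation with luciferase detection reagent.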
SMN2 splice enh: increases expression of the SMN2 splice variant | Potency, µM (highest dose often 46.1 µM), for inactives: top-dose activity change, positive = activation, usual class: activators | actives 2.8% (n = 210,000) | AID 1458 | HEK293 SMN2-luciferase splicing reporter, luminescence, 30-36 h; further: % of control where 0% means no effect; nearly all actives have a fitted effect of over 55% in size
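qHTS luciferase splicing reporter: luminescence rises when SMN2 exon 7 is included in transfected HEK293 cells. Compound exposure lasted 30-36 h at 37C, with 4.5 mM final sodium butyrate as control, followed by a ONE-Glo read.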
ELG1 genotox: induces genotoxicity in HEK293T cells with luciferase-tagged ELG1; AID 504466; HEK293T ELG1-luciferase reporter, luminescence, 16 h; Potency, µM (series often up to 46 µM), inactives show at the highest dose activity change, positive = activation, most hits filed as activators; actives 1.3% (n = 330,000); further: % of control where 0% means no effect; nearly all actives have a fitted effect of over 60% in size
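16 hr compound incubation (37 °C, 5% CO2) of HEK293T cells carrying luciferase-tagged ELG1; luciferase then measured by ONE-Glo luminescence after 30 min at RT.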
Starred values were filed as active, the others as inactive; ? = inconclusive; . = no result given. The call rests on the fitted dose curve; in most records, active means well fitted curve in the direction sought with a large enough effect; inconclusive means small, poorly fitted or top-dose-only effect, or another doubt; inactive means no such curve, though single readings can be large; an effect the other way counts as inactive or inconclusive. Potency means the concentration at half of the fitted maximal effect.

SMILES | ELG1 DNA repair | Rab9 prom act | FLuc counter | NPC1 promoter act | SMN2 splice enh | ELG1 genotox
CC(C)Oc1cccc(C(=O)C2CCCN(C(=O)CCc3cnn(C)c3)C2)c1 (configuration not stated) | ? | 3.5µM* | ? | ? | . | ?
CCOC(=O)c1c(NC(=O)/C=C/C(=O)O)sc(C)c1-c1ccc(C(C)(C)C)cc1 | 12µM* | -5% | ? | -7% | -65% | -3%
Cc1ccc(S(=O)(=O)N2CCOC23CCN(C(=O)c2ccccc2Br)CC3)cc1 | 2% | 0% | -2% | -1% | . | -2%
O=C(Nc1ccc(C(=O)N2CCOCC2)cc1)c1ccc([N+](=O)[O-])cc1 | 1% | -2% | -3% | 2% | . | -15%
COc1cccc(-c2ocnc2C(=O)Nc2ccc(N3CCOCC3)cc2N2CCOCC2)c1 | 18µM* | 2% | 2% | 2% | . | -6%
Cc1cc2oc3c(c(=O)c2cc1C)C(c1ccc(C(C)C)cc1)N(CCCN1CCOCC1)C3=O (configuration not stated) | ? | 1% | 4% | 2% | -1% | -2%
CCOC(=O)C1=C(C)C(c2cccc(Oc3ccccc3)c2)NC(=S)N1 (configuration not stated) | 26µM* | -11% | 3% | 3% | -43% | -5%
COc1cccc(-c2cc(C(=O)Nc3cc(OC)c(OC)c(OC)c3)no2)c1 | 23µM* | -7% | ? | -17% | 9% | -23%
COc1ccc(CCNS(=O)(=O)c2ccc3oc(C(=O)O)c(C)c3c2)cc1OC | 6% | 0% | 1% | -7% | 9% | -1%
CSc1nc(N)n2nc(C(C)(C)C)cc2n1 | ? | -1% | 17µM* | 9% | . | 6%
Cc1ccc(COc2ccc3c(c2)OCO3)cc1 | ? | 4µM* | 1.2µM* | 2.2µM* | . | ?
CC(=O)Nc1ccc(S(=O)(=O)N(C)CC(=O)OCC(=O)N(C)C2CCS(=O)(=O)C2)cc1 (configuration not stated) | 4% | 2% | 0% | 1% | . | -3%
Cc1ccc(N2CCN(c3ccc(NCc4nc5ccccc5n4C)cc3)CC2)cc1 | -1% | 2% | -19% | 0% | -25% | 0%
CCOc1ccc(NC(=O)NCCCN2CCN(c3ccc(F)cc3)CC2)cc1 | . | . | -2% | . | -13% | .
Cc1ccc(-n2nc3cc(C)c(N)cc3n2)cc1 | ? | 1.1µM* | 0.27µM* | 4µM* | 1.4µM* | ?
CSc1ncc(CO)n1Cc1ccccc1 | 11% | -5% | -1% | -1% | -2% | 0%
Nc1ccc2oc(=O)c3ccccc3c2c1 | ? | ? | -19% | ? | 14µM* | ?
CN1c2ccccc2C(C)(C)C12C=Nc1c(ccc3ccccc13)O2 (configuration not stated) | ? | 8% | 15µM* | -3% | -41% | -2%
O=C(COc1ccccc1F)Nc1ccc2nc(SCC(=O)N3CCOCC3)sc2c1 | . | . | 21µM* | . | . | .
O=C(Nc1ccc(Cl)c(Cl)c1)c1ccc(Cn2cc(Cl)cn2)cc1 | -14% | 28% | 19µM* | 21% | -87% | 7%
O=C(Nc1ccc(N2CCN(C(=O)c3ccco3)CC2)c(Cl)c1)c1c(F)c(F)c(F)c(F)c1F | 18µM* | -17% | 2% | -4% | -104% | -3%
Cn1c(=O)c(CCc2ccccc2)nc2cncnc21 | . | . | . | . | -1% | .
Cc1cc(C)c(C#N)c(SCC(=O)Nc2nonc2N)n1 | ? | ? | 4% | 28% | . | ?
CCN(CC)c1ccc(-n2c(C)c(C(C)=O)c(C(C)=O)c2C)cc1 | 10µM* | -2% | -1% | -1% | -34% | -33%
CSc1ccc(-c2ccco2)nn1 | ? | 3.2µM* | ? | ? | . | ?
O=C(Nc1ccc2nsnc2c1)N1CCCCC1 | ? | 21% | ? | 19% | 14% | ?
